Source: PubChem
MsrA inhibitor: inhibits bovine methionine sulfoxide reductase A | purified bovine MsrA, absorbance read-out | inhibition, % at 15.5 µM | actives 0.75% (n = 360,000) | AID 651718; in the data active means inhibition above about 4.5%;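 further: 0% = vehicle wells with enzyme and 100% = reference inhibitor wells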
PP5 inh: PP5 (human) phosphatase inhibition; inhibition, % at 6.7 µM; actives 0.18% (n = 320,000); P53041; purified PP5c, OMFP substrate fluorescence;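 active means inhibition above the campaign's mean inhibition across all tested compounds plus 3 SD, cut at about 9.5% in these data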;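 further: 0% = DMSO only and 100% = 100 µM cantharidin control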
bovine MsrA act: activators of bovine methionine sulfoxide reductase A; purified bovine MsrA, absorbance read-out; activation, % at 10.6 µM; actives 0.3% (n = 360,000); AID 602163; in the data active means activation above about 7.5%;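 further: 0% = vehicle and 100% = reference activator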
ZTA DNA inh: counter-screen for EBNA-1 inhibitors: inhibitors of Epstein-Barr virus ZTA; ZTA-DNA binding, fluorescence polarization; P03206; inhibition, % at 11 µM; actives 0.15% (n = 320,000); AID 2234; in the data active means inhibition above about 33%
Target sequence (P03206 whole entry, looked up): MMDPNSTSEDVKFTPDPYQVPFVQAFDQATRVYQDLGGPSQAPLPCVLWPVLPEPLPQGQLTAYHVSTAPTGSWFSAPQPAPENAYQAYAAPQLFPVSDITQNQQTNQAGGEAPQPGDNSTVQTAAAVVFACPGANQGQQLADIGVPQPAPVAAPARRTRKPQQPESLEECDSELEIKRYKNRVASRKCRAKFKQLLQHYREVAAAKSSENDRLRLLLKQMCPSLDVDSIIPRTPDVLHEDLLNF
PP1 counter: blocks human PP1-alpha phosphatase, a PP5 counter-screen | actives 0.9% (n = 320,000) | AID 2235 | purified PP1alpha, OMFP fluorescence | inhibition, % at 6.7 µM;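 active means inhibition above the mean inhibition of all tested compounds plus 3 SD, computed separately for each screening campaign, cut at about 15% in these data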
Target sequence (P62136 whole entry, looked up): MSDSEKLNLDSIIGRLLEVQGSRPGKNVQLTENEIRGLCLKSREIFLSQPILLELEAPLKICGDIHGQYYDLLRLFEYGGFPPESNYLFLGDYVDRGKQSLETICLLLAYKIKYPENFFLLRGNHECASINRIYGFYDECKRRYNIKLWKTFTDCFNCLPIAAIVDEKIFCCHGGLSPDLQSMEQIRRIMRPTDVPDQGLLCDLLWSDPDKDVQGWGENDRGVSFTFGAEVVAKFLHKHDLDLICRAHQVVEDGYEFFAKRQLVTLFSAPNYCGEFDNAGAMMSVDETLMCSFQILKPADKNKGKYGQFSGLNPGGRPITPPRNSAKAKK
EBNA-1 inhibitor: blocks EBNA-1 binding to DNA. actives 0.34% (n = 300,000). EBNA-1 DNA binding, fluorescence polarization. AID 1950. inhibition, % at 14.8 µM; in the data active means inhibition above about 28%
* marks the source's active call; other numbers are inactive results; x = not tested or not shown; + = active, no number. Sampled rows, rich in hits. Any-hit rate of the full collection: about 2.3%.

SMILES	MsrA inhibitor	PP5 inh	bovine MsrA act	ZTA DNA inh	PP1 counter	EBNA-1 inhibitor
CCOc1ccc(-n2c(SCC(=O)Nc3ccc(CC)cc3)nc3n[nH]c(C)c3c2=N)cc1	2	2	0	8	16*	13
Cc1cc(C)nc(N/N=C/c2cc(C)n(CC(F)(F)F)c2C)n1	4.6*	1	-3	-2	-4	-9
Oc1ccc(C[C@H]2CNC(=S)N2CC2CCCN2C[C@H](Cc2ccc(O)cc2)N2C[C@H](Cc3ccccc3)N(CC3CCCCCC3)C2=S)cc1 (stereo partly specified)	0	x	-12	x	x	x
CC(=O)C1C(c2ccc(F)cc2)C2C(C)=NN=C2CC1(C)O (stereo unspecified)	2	2	-6	-5	5	9
CCC1(c2ccccc2)NC(=O)N(CC(=O)Nc2cccnc2Cl)C1=O (stereo unspecified)	2	-1	-6	9	-1	x
CCCn1nnc(NC(=S)NC(=O)/C=C/c2ccco2)n1	2	1	-3	14	2	-5
CN(C)c1ccc(N/C=C/C(=O)C(C)(C)C)cc1	-1	1	1	+	-1	+
O=C(CNCc1ccco1)Nc1ccc(Oc2ccccc2)cc1	-1	4	-4	-5	0	-6
Cc1ccc(N(CC(=O)N2CCCCCC2)S(C)(=O)=O)c(C)c1	0	x	-3	x	x	x
O=c1[nH]c(=S)[nH]c2c1C(c1ccc(Br)cc1)c1c([nH]c(=S)[nH]c1=O)O2	0	0	-5	67*	9	31*
COc1ccc(CN(C(=O)Cc2c[nH]c3ccccc23)C(C(=O)NC2CCCCC2)c2ccc(C)o2)cc1 (stereo unspecified)	1	8	-2	-13	17*	-8
COc1cccc(NC(=O)/C=C/c2ccco2)c1	4.6*	-1	-3	6	-6	6
COC(=O)Cn1c(=NC(=O)c2sc3ccccc3c2Cl)sc2cc(S(N)(=O)=O)ccc21	2	-1	-8	19	26*	2
Cc1cc2c(=Cc3ccc(N(C)C)cc3)c3ccccc3n2[n+]1C	1	x	4	x	x	x
COc1ccc(C(=O)NC(=S)Nc2ccc(N3CCCC3)cc2)cc1	-1	-1	-4	-5	-1	-9
Cc1ccc(C(=O)C2=C(O)C(=O)N(Cc3cccnc3)C2c2ccc(OC(C)C)cc2)o1 (stereo unspecified)	0	-1	-6	-1	20*	5
COC(=O)[C@]12C[C@H](CC(=O)NCc3ccc(C)o3)C(=O)N(Cc3ccc4c(c3)OCO4)C1=C[C@H](COCc1ccccc1)O[C@@H]2C	0	x	x	x	x	x
Nc1nc(SCc2ccc(Cl)cc2Cl)nc2nc3c(cc12)CCCC3	2	0	-4	1	2	29*
Cc1ccc(N(CCC#N)C(=O)COC(=O)c2ccccn2)cc1	-1	1	-7	0	-1	0
Cc1cc(C)c(NC(=O)COC(=O)c2cccc3c2C(=O)c2ccccc2C3=O)c(C)c1	1	4	6	-12	5	-15
COc1ccc(Nc2nnc(Cc3ccc(Cl)cc3)c(=O)[nH]2)c(OC)c1	0	1	-2	28	0	-10
Cc1ccc(C(=O)N/C(=C\c2ccc([N+](=O)[O-])cc2)C(=O)NCCc2ccccc2)cc1	0	-1	-6	-3	17*	7
C=CCOC(=O)C1=C(C)NC(SCC(=O)Nc2nccs2)=C(C#N)C1c1cccs1 (stereo unspecified)	0	3	1	-14	11	8
Cc1cccc(C(=O)N/N=C/c2ccc[nH]2)c1	4	0	-7	7	0	14
Cc1nn(C)c(C)c1NC(=O)CCSc1nc(-c2ccco2)cc(C(F)(F)F)n1	0	3	0	-2	-2	5
SMILES	MsrA inhibitor	PP5 inh	bovine MsrA act	ZTA DNA inh	PP1 counter	EBNA-1 inhibitor
CCCCC[n+]1cccc2c3ccccc3ccc21	0	-1	-6	11	-5	7
CCCNC(=O)Cn1cnc2sc(C(=O)NCCN(CC)CC)c(C)c2c1=O	0	5	-5	-4	16*	-10
N#Cc1ccc(S(=O)(=O)N2CCCc3nc(-c4ccccc4)ccc32)cc1	-1	x	x	x	x	x
Cc1ccc2cc3cc(C(=O)NCCCN4CCCC4=O)oc3nc2c1	4.6*	0	-5	-1	0	2
CCCCc1cc(=O)oc2c(C)c(OCC(=O)N3C[C@H]4C[C@@H](C3)c3cccc(=O)n3C4)ccc12	2	5	-2	-16	17*	-9
CCCCCOc1ccc(/C(C)=N/NC2=NCCN2)cc1	0	1	0	-12	1	1
C=CCn1c2ccccc2c(=O)c2cc(C#Cc3ccsc3)ccc21	x	2	x	7	17*	-2
CCOC(=O)C1=C(C(=O)OCC)C2N(Cc3ccc(C#N)cc3)c3ccccc3[C@@]23C[C@@H](C(=O)OC)N(S(=O)(=O)c2cccs2)C3=N1 (stereo partly specified)	1	x	x	x	x	x
CN(Cc1ccccn1)C(=O)C1CCC(=O)N(CCc2ccc(Cl)cc2)C1 (stereo unspecified)	0	3	0	-16	-2	1
CCOC(=O)Cc1csc(NC(=O)Cc2ccccc2)n1	1	1	-7	-10	7	0
CC1CCN(Cc2c(C(=O)N/N=C/c3cccc(C(F)(F)F)c3)nnn2-c2nonc2N)CC1	0	5	0	4	16*	1
Cc1ccc(CNC(=O)c2ccc(N3CCC4(CC3)CC(c3ccccc3)=NO4)c(NC(=O)c3ccc(Cl)c([N+](=O)[O-])c3)c2)cc1	1	0	1	15	15*	8
COc1ccccc1NC(=O)Cn1c(C)cc(=O)c2cccc(OC)c21	0	0	-3	8	-4	-14
Cc1ccc(/C=N/n2c(C)n[nH]c2=S)o1	4.6*	-1	0	4	0	2
O=C1OCCN1C(=O)[C@H]1[C@H](c2ccc([N+](=O)[O-])cc2)C(c2ccc(F)cc2)=NN1c1ccc(Br)cc1	4.7*	x	-12	x	x	x
O=C(Nc1ncccc1O)c1ccc(S(=O)(=O)Nc2ccccc2)cc1	0	-1	-3	1	-2	-15
O=C(c1ccccc1)N1CCC2CCN(CCc3ccccc3)CC21 (stereo unspecified)	1	x	x	x	x	x
Cc1ccc(NS(=O)(=O)c2ccc(NC(=O)c3cccs3)cc2)cc1	0	8	8.2*	11	7	-7
O=C(Nc1ccc(OCc2ccccc2)cc1)Nc1ccccc1C(=O)NCCCN1CCOCC1	-1	3	-1	5	-4	-14
